# Rows were chosen to be rich in hits. Some 7.8% of all compounds tested hit in one or more screens of this group.
# HCMV inh: inhibitors of human cytomegalovirus. 410,000 tested, 4.5% active. HFF cells, HCMV-luciferase reporter, 72 h; active compounds read low. activity change, negative = inhibition, % at 57.5 µM. AID 1259415; in the data active = activity change below about -60%; inconclusive = no clear call, values can overlap the other calls; inactive = above about -39%
#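 Cell-based, HFFs, 1000 cells/well, 16 h 37C; cpds in DMSO + HCMV-luc, MOI 1 PFU/cell; 72 h 37C; OneGlo luminescence after 5 min RT; norm. to buffer vs Salinomycin 10uM.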
# Vaccinia mCherry: vaccinia inhibition (mCherry reporter); Vaccinia virus mCherry reporter infection, fluorescence; Potency, µM (titrated, usually from 36.5 µM), for the others: top-dose activity change, negative = inhibition, most hits filed as inhibitors; 310,000 tested, 0.63% active; calls by dose curve; tested in A549 cells; also: potency is read from the fitted curve at half-maximal effect; nearly all actives have a fitted effect of over 35% in size
# HCV inhibitor: inhibitors of hepatitis C virus infection | Huh7.5.1 HCVcc-Cre infection, luciferase reporter, 44 h | Potency, µM (titrated, usually from 41.8 µM), without a hit: at the highest dose activity change, negative = inhibition, hits mostly inhibitors | 340,000 tested, 3.4% active | AID 651820; active = well fitted inhibition curve with a large enough effect; inconclusive = small, poorly fitted or top-dose-only effect, or another doubt; inactive = no such curve, though single readings can be large or run the other way; also: potency is read from the fitted curve at half-maximal effect
#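 Infectious HCV cell culture screen: compound-treated cells (1,000/well, pre-plated 4 h) are infected with HCVcc-Cre at roughly 0.5 moi and grown 44 h. Infection is quantified by luciferase signal after 15 min substrate incubation at room temperature.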
# Marburg entry inh: blocks Marburg virus binding to or entry into cells; AID 540276; Potency, µM (doses to about 37.8 µM), for inactives: at the highest dose activity change, negative = inhibition, most hits filed as inhibitors; Marburg virus pseudotyped entry inhibition, cell reporter; 300,000 tested, 1.8% active; calls by dose curve; tested in HEK293 cells; also: potency is read from the fitted curve at half-maximal effect
# VACV Venus inh: inhibitors of vaccinia virus (Venus reporter) | Vaccinia virus Venus reporter expression, fluorescence | Potency, µM (series often up to 36.5 µM), for the others: at the highest dose activity change, negative = inhibition, most hits filed as inhibitors | 330,000 tested, 0.46% active; calls by dose curve; tested in A549 cells; also: potency is read from the fitted curve at half-maximal effect; nearly all actives have a fitted effect of over 30% in size
# Lassa entry inh: Lassa virus entry inhibition; 300,000 tested, 1.2% active; Lassa virus pseudotype entry inhibition, cell reporter; Potency, µM (series often up to 37.9 µM), inactives show top-dose activity change, negative = inhibition, usual class: inhibitors; calls by dose curve; tested in HEK293 cells; also: potency is read from the fitted curve at half-maximal effect; nearly all actives have a fitted effect of over 50% in size
# * = called active by the depositor; i = inactive; ? = inconclusive; . = no result given; [ ] = dose if it differs, or a comment. % is scaled to controls: 0 for no effect and ±100 for the full control effect.
SMILES,HCMV inh,Vaccinia mCherry,HCV inhibitor,Marburg entry inh,VACV Venus inh,Lassa entry inh
CC(=O)Nc1ccc(NC(=O)COC(=O)/C(=C/c2ccccc2)n2nnnc2C)cc1,37,?,-14%,?,-28%,?
NC(=O)c1cccc2cc3ccccc3cc12,?,1%,11µM*,-13%[46.1 µM],-4%,?
CCOc1ccc(Nc2nc(-c3cccc(Cl)c3)c3c(n2)-c2ccccc2OC3)cc1,-75*,-12%,.,-1%[46.1 µM],-14%,14%[46.1 µM]
Cc1nn(C)cc1CNC(=O)c1cc2n(n1)C(C(F)(F)F)CC(c1cccs1)N2 (stereo not drawn),?,i,?,-2%,-7%,?
Cc1c2ccncc2cc2c1[nH]c1ccccc12,?,16µM*,6.3µM*,?,10µM*,-29%[46.1 µM]
Cc1cc(NC(=O)CCN2C(=O)C3C4CCC(C4)C3C2=O)c(C)cc1Br (stereo not drawn),-107*,.,?,2%,.,1%
CSc1cccc(NC(=O)C2CCN(S(=O)(=O)c3ccc4[nH]c5c(c4c3)CCCCC5)CC2)c1,0,-19%,.,.,-19%,?
Cc1cc(C(=O)OCC(=O)N2CCN(C(=O)c3ccco3)CC2)c(C)n1-c1ccc(F)cc1,-24,-10%,-19%,-8%,-4%,?
C=C(CN(C)C)C(=O)c1ccc(C)cc1C,-77*,?,?,?,?,?
CCOc1ccc(CCNC(=O)CCC(=O)N2CCSc3ccccc32)cc1OCC,16,.,?,.,.,.
CCOC(=O)c1c(-c2ccc(C)cc2)csc1NC(=S)NC(=O)c1ccccc1,?,.,?,1.8µM*,.,2.1µM*
Cc1ncc2c(c1CNC(=O)c1ccsc1)CCN(C(=O)c1c(F)cccc1Cl)C2,.,33%,.,.,55%,.
CCOC(=O)Nc1ccc2c3c(cccc13)-c1ccccc1-2,-8,-29%,10µM*,-15%,-18%,-3%
Cc1[nH]c2ccccc2c1/C=N/NC(=O)c1cccc(Br)c1,.,-21%,-23%,3%[46.1 µM],-8%,-19%[46.1 µM]
CCN(CC)c1ccc(-c2n[nH]c(=S)n2-c2ccccc2)cc1,67,-18%,11µM*,-6%[46.1 µM],?,?
Oc1ccc(/C=N/N=C(c2ccccc2)c2ccccc2)c(O)c1O,?,?,3%,?,-6%,?
CC(C)Oc1ccc(C(=O)OCC(=O)NC2CCCCCC2)cc1,0,.,11µM*,.,.,.
Cc1cc(/C=N/NC(N)=S)c(C)n1-c1cccc(Cl)c1,-65*,-22%,-22%,?,-15%,?
Cc1nn(-c2ccccc2)c2c1N(CCCC(=O)NCc1ccc(N(C)C)cc1)C(=O)CS2,-5,-5%,.,.,-3%,-21%[46.1 µM]
O=C(O)c1cc(N/N=C/c2ccc3c(c2)OCCO3)ccc1Cl,163,-11%,0%,?,1%,1.6µM*
O=C(NCCN1CCCCC1)[C@H]1[C@H](CO)[C@H]2Cn3c(cccc3=O)[C@@H]1N2C(=O)C1CC1,-5,.,.,.,.,.
CCOc1ccc(NC(=O)CN(C)C(=O)CC2CCCC2)cc1OCC,16,.,-8%,.,.,.
Cc1ccsc1CN(C(=O)COc1cccc(C)c1C)C1CCS(=O)(=O)C1 (stereo not drawn),-16,-12%,.,-35%[46.1 µM],-4%,4%[46.1 µM]
CC1CCCN(C(=O)CNC(=O)c2sc3ccccc3c2Cl)C1 (stereo not drawn),1,-2%,?,0%,-20%,2%
COc1ccccc1CN1CC(C(=O)NCC2(O)CCCCC2)CCC1=O (stereo not drawn),-64*,i,.,.,-3%,.
SMILES,HCMV inh,Vaccinia mCherry,HCV inhibitor,Marburg entry inh,VACV Venus inh,Lassa entry inh
O=C(c1ccccc1C(=O)N1CCN(c2ccccc2F)CC1)N1CCN(c2ccccc2F)CC1,-10,.,-16%,-1%,-18%,-5%
COc1ccc(CCNC(=O)Cn2nc(C)c3c(C)n(-c4ccc(C)cc4)nc3c2=O)c(OC)c1,-91*,-28%,.,.,?,?
COc1cc(OC)c(NC(=O)N2CCN3CCCCC3C2)cc1Cl (stereo not drawn),-4,-10%,.,.,-8%,-6%[46.1 µM]
O=C(Nc1ccccc1)c1ccc(CN2CCc3ccccc3C2)cc1,-67*,i,?,?,-6%,-3%[46.1 µM]
CCOC(=O)CSc1nnc(Cc2ccc(OC)cc2)n1-c1ccccc1,-109*,.,4%,7%,.,2%
O=C1CCC[C@H]2[C@@H](Cc3ccccc3)[C@@H](NS(=O)(=O)c3ccc(Cl)cc3)CC[C@]23CCCN13,-92*,.,.,.,.,.
O=C(Nc1cccc(Cl)c1)Nc1ccc2nc(-c3ccc(F)c(Cl)c3)nn2c1,80,.,.,.,.,.
COc1cc2nc(N3CCN(C)CC3)nc(NC(C)C)c2cc1OC,.,-7%,.,.,-24%,.
COc1ccc(CN(Cc2ccccc2)C(=O)CN2CCN(C)CC2)cc1COc1ccc(NC(C)=O)cc1,.,-3%,.,.,-19%,.
C=CC[n+]1cccc2cccc(O)c21,.,i,.,.,-10%,.
O=c1c2ccccc2nc(/C=C/c2cccnc2)n1CCc1ccccc1,-75*,i[7.34 µM],-15%,?,0%[7.34 µM],?
Clc1ccc2nc(NCc3ccccc3)c3nncn3c2c1,64,-1%,.,4%[46.1 µM],-2%,4%[46.1 µM]
COc1ccc(-c2cc(C(=O)NCCN3CCOCC3)c3ccccc3n2)cc1OC,29,-16%,.,17%,-9%,-7%
COc1ccc(-c2oc3ccccc3c2C#CC(C)(C)O)cc1,1,?,7.9µM*,.,-29%,.
CCOc1ccc(S(=O)(=O)Nc2cccc(-c3ccc(N4CCC(C)CC4)nn3)c2)cc1,60,-23%,.,.,-18%,-4%[46.1 µM]
Cc1ccc(Cn2cnc3ccccc32)cc1C,-63*,-5%,?,-13%,-9%,-1%
CCCCC(=O)Nc1cccc(NC(=O)c2ccc3c(c2)OCO3)c1,16,.,2.8µM*,-5%,.,-6%
OCC[C@H]1C[C@H](O)[C@@H](O)[C@]2(CCc3ccccc3CO2)O1,6,-8%,0.56µM*,.,-19%,.
O=C(CN1C(=O)CSc2ccc(S(=O)(=O)N3CCCCC3)cc21)NCc1ccc(F)cc1Cl,-17,-6%,.,.,-7%,?
O=C(NC1CCN(Cc2ccccc2)CC1)C1CCN(S(=O)(=O)c2ccc(Cl)cc2)CC1,?,?,10µM*,?,-8%,?

# Compound activity: PubChem, National Center for Advancing Translational Sciences (NCATS)
